One may read the inhibition as the share of the control response that was lost under treatment.

The structures appear in SMILES notation. Unmarked numbers belong to inactive results.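 How the source made its calls: active means inhibition of plasma PAF acetylhydrolase at a set limit or more at 0.1 µM, with tenfold selectivity over all off-targets; inactive means inhibition below the limit or weaker selectivity.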

The assay can be described thus: competitive ABPP of pPAFAH versus proteome off-targets – biochemical, gel-based, FP-Rh fluorescence, mouse, HTS hit compounds, selectivity assay for pPAFAH inhibitor project, late-stage follow-up (AID 588773). The settings on record: MW 30 kDa protein, at 10 µM, stronger effect = higher value.
For `O=C(CCCSc1ccc(Cl)cc1)Nc1cc(S(=O)(=O)N2CCOCC2)ccc1O`, the inhibition was 19%.
For the compound `O=C(Oc1nsnc1N1CCOCC1)N1CCOCC1`, the inhibition was 35%.
In the case of `O=C(Oc1ccc(-c2ccccc2)cc1)N1CCOCC1` it was 44%; in that of `O=C(/C=C/c1cccs1)c1cc(Br)ccc1OC(=O)N1CCOCC1`, 19%; in that of `O=C(Oc1ccc(-c2ccccc2)cc1)N1CCCCC1`, 69%.
In the case of `O=C(Oc1ccc(Oc2ccccc2)cc1)N1CCC(O)CC1` it was 5%; in that of `CCCCOC(=O)c1ccc(OC(=O)N2CCOCC2)cc1`, 14%.
